The record followed here is PubChem BioAssay (NCATS).

Results filed as inconclusive are left out. A number with no mark means an inactive call. The source made the active and inactive calls. Calls follow the shape of the dose curve; as a rule, active = well fitted inhibition curve with a large enough effect; inconclusive = small, poorly fitted or top-dose-only effect; inactive = flat fitted curve, though single readings scatter.
% is scaled to controls: 0 for no effect and ±100 for the full control effect; potency is read from the fitted curve at half-maximal effect.

Chain of Calcium and integrin-binding protein 1 (Homo sapiens) (Q99828 whole entry, looked up): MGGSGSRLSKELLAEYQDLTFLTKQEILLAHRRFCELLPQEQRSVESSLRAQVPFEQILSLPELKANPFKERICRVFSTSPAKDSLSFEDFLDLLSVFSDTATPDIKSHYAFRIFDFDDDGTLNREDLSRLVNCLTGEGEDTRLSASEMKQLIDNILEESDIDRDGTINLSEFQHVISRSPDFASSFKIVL

The target of this assay is Calcium and integrin-binding protein 1 (Homo sapiens) (UniProt Q99828). The assay can be described thus: Primary qHTS for Identification of Calcium Integrin Binding Protein 1 (CIB1) Competitor (AID 1508620). As to activity change, negative = inhibition: top concentration of the series differs between compounds. The following applies: CIB1-GST / FITC-alphaIIb peptide fluorescence polarization; series mostly up to 114 µM; activity change, negative = inhibition: at the top concentration. The gist of the method:
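Fluorescence polarization competition: GST-tagged CIB1 (1 uM final) preincubated with compound 15 min at room temperature, then FITC-labelled alphaIIb peptide (100 nM final) added. After 15 min at room temperature, polarization read at Ex 480/Em 540.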
On to `Cc1cccc(Nc2nn3c(=O)c4ccccc4nc3s2)c1`, for which the “activity change, negative = inhibition” value was 3.52%.
As for `Cc1cc2c(s1)c1cnn(Cc3ccc(Br)cc3F)c(=O)c1n2C`, the “activity change, negative = inhibition” value was 5.52%.
The same measure, in the same setting: with `O=c1c2ccccc2nc2sc(NCc3ccc(Sc4ccccc4)cc3)nn12` the figure was 4.21%; with `Cc1ccc2nc3sc(C(=O)NC4CCCC4)cc3cc2c1`, 7.06%; with `O=C(Nc1ccc(-c2nc3ccccc3[nH]2)cc1)c1ccc2cc[nH]c2c1`, 2.35%.
`CCN1CCN(C(=S)c2ccc(O)cc2)CC1`: the “activity change, negative = inhibition” value is -2.73%.
Turning to `Cc1cc(C)n2ncc(C(=O)Nc3ccc(Br)cc3)c2n1`, the “activity change, negative = inhibition” value is 1.73%.
Consider `Nc1nnc(-c2ccc3ccccc3c2)o1`, for which the “activity change, negative = inhibition” value is 5.86%.
As for `COc1ccc(N2C[C@]34C=C[C@H](O3)C(C(=O)O)C4C2=O)cc1OC` (some centres undefined), the “activity change, negative = inhibition” value is 1.01%.
Turning to `CCOc1ccc(CCNC(=O)c2ccc3[nH]ccc3c2)cc1OCC`, the “activity change, negative = inhibition” value is 0.152%.
As for `Cc1cccc(-n2cnc3cc(C(=O)N4CCCC4)ccc32)c1`, the “activity change, negative = inhibition” value was 0.905%.
For `N#Cc1ccccc1CNc1nc2ncc(Br)cc2[nH]1`, the “activity change, negative = inhibition” value was -6.43%.
Still for that read-out and setting: in the case of `O=C1CCc2cc(S(=O)(=O)Nc3ccc(Cl)cc3)ccc2N1` it was -1.62%; in that of `O=C1c2ccccc2NC(c2ccc(-c3ccc(-c4ccccc4)cc3)o2)N1O` (centres undefined), -12.7%.
Still for that read-out and setting: with `Cc1ccc(NS(=O)(=O)c2ccc(F)cc2)cc1C` the figure was 1.76%; with `CC(=O)c1cccc(-c2csc(N3CCC(C(N)=O)CC3)n2)c1`, -2.67%.
The same measure, in the same setting: in the case of `O=C(COc1ccc(F)cc1)NCCc1nc2ccccc2[nH]1` it was 0.396%; in that of `CCC(=O)NC(c1cccs1)c1cc([N+](=O)[O-])c2cccnc2c1OC` (centres undefined), -13.6%.
For `CCOc1ccc(C(=O)Oc2ccc(-c3nc4ccccc4[nH]3)cc2)cc1Cl`, the “activity change, negative = inhibition” value is 7.2%.
The same measure, in the same setting: in the case of `CCOC(=O)C1CCN(C(=O)C(C)(C)NC(=O)Nc2ccc3ccccc3c2)CC1` it was -18.8%.
As for `O=C(Nc1ccc(-c2nc3ccccc3[nH]2)cc1)c1ccc2n[nH]nc2c1`, the “activity change, negative = inhibition” value is 4.23%.
Still for that read-out and setting: in the case of `Cc1cc2c(s1)c1cnn(Cc3ccc(F)c(Cl)c3)c(=O)c1n2C` it was 0.767%; in that of `FC(F)(F)c1cccc(Nc2ccc(CNc3nc(-c4ccccc4C(F)(F)F)nc4ccccc34)cc2)c1`, 4.13%; in that of `Cc1nnc(-c2cnn(C)c2N)n1CCCc1cccnc1`, 7.75%.
As to `Cc1cc(C)n2ncc(C(=O)Nc3cccc(C#N)c3)c2n1`, the “activity change, negative = inhibition” value is -2.37% [at 30.2 µM].
On the same count and under the same terms, with `COC(=O)c1nc(Nc2cc(F)cc(F)c2)nc(NC2CCCC2)n1` the figure was -0.863%.
Regarding `COc1ccc(/C=C(\C)C2Nc3cccc4cccc(c34)N2)cc1`, the “activity change, negative = inhibition” value is -19%.
The same measure, in the same setting: in the case of `COc1cccc(NC(=S)N2CCN(c3ccccc3C(F)(F)F)CC2)n1` it was -3.06%; in that of `NC(=O)C1CCN(c2nc(-c3ccccc3F)cs2)CC1`, -0.328%; in that of `NC(=O)C1CCN(c2nc(-c3ccc4ccccc4c3)cs2)CC1`, -3.42%.
As to `O=C(OCC#CCSc1nnc(-c2cccc3ccccc23)o1)c1cc2ccccc2o1`, the “activity change, negative = inhibition” value is -3.02%.
Regarding `Cc1ccc(-c2ccc(=O)n(CC(=O)NCCCN(C)C)n2)cc1`, the “activity change, negative = inhibition” value is -1.42%.
`CCSC1=NS(=O)(=O)c2ccccc21`: the “activity change, negative = inhibition” value was -1.58%.
With `NNc1ccc(NC(=O)c2cccs2)cn1`, the “activity change, negative = inhibition” value is -18.6%.
Take `CCOC(=O)c1nc(NCc2ccccc2)sc1C`: the “activity change, negative = inhibition” value was -2.45%.
With `O=Cc1c(-c2ccccc2)no[n+]1[O-]`, the Potency was 50.1 µM (active).
Turning to `COc1ccc(C2Nc3ccccc3C(=O)N2Cc2ccc(-c3ccccc3)cc2)cc1COc1ccc(NC(C)=O)cc1` (centres undefined), the “activity change, negative = inhibition” value is 0.528%.
Still for that read-out and setting: with `O=C(O)c1ccc(-n2cccc2/C=C2\SC(=O)N(Cc3ccc(F)cc3)C2=O)cc1` the figure was 5.21%.
As for `CN(Cc1ccc(-c2ccccc2)cc1)c1nc(-c2ccccc2C(F)(F)F)nc2ccccc12`, the “activity change, negative = inhibition” value was 2.07%.
